According to PubChem BioAssay (Tox21):
Several values for one entry are separate records, joined by “and”; a condition that tells them apart may be missing. Identical values can stand only once. Some structures have more than one record in an assay (separate samples or runs), and their calls can disagree. Activity calls are given as the source filed them. A call without a number means that no potency is given here. Calls come from the whole dose curve; as a rule, active = well fitted curve in the direction sought with a large enough effect in the signal ratio in the repeat runs (not every such curve was filed as active); inconclusive = weak or mixed curves, or effect the other way; inactive = no such curve, though single readings can be large or run the other way; the % refers to the signal ratio.

Molecular target: Estrogen receptor (Homo sapiens) (UniProt P03372)
Test: qHTS assay to identify small molecule antagonists of the estrogen receptor alpha (ER-alpha) signaling pathway (AID 743069)
Settings: HEK293 ER-alpha-UAS-bla, beta-lactamase ratio, antagonist mode; series mostly up to 69.4 µM; activity, negative = inhibition: at the top concentration
Source text: National Center for Advancing Translational Sciences [NCATS]
NIH Chemical Genomics Center [NCGC]
U.S. Environmental Protection Agency [EPA]
National Institutes of Environmental Health Sciences [NIEHS]
National Toxicology Program [NTP]
U.S. Food and Drug Administration [FDA]
Estrogen receptor (ER), a nuclear hormone receptor, plays an important role in development, metabolic homeostasis and reproduction. Two subtypes of ER, ER-alpha and ER-beta have similar expression patterns with some uniqueness in both types. Endocrine disrupting chemicals (EDCs) and their interactions with steroid hormone receptors like ER causes disruption of normal endocrine function. To identify the compounds that inhibit ER signaling, an ER-alpha-UAS-bla GripTiteTM cell line (Invitrogen, Carlsbad, CA, USA) containing a beta-lactamase reporter gene under the control of an Upstream Activator Sequence (UAS) stably integrated into HEK293 cells was used to screen the Tox21 10K compound library.
Tox21 Assay Protocol Summary:
ER-alpha-bla cells were cultured in assay medium containing 2% charcoal stripped FBS overnight in the culture flasks before the assay was performed. The cells were dispensed at 5,000 cells/5 uL of assay medium per well into black wall/clear-bottom 1536-well plates using a Multidrop Combi (ThermoFisher Scientific, Waltham, MA) dispenser. After the assay plates were incubated at a 37C and 5% CO2 for 4 hr, 23 nL of compounds dissolved in DMSO, positive controls or DMSO only was transferred to the assay plate by a Pintool station (Kalypsys, San Diego, CA), followed by addition of 1 uL of 17beta-estradiol in assay medium using a Flying Reagent Dispenser (Aurora Discovery, San Diego, CA). The plates were incubated at 37C and 5% CO2 for 18 hr. Then 1 uL of LiveBLAzerTM B/G FRET substrate was added using a Flying Reagent Dispenser, the plates were incubated at room temperature for 2 hours, and fluorescence intensity was measured by an Envision plate reader (PerkinElmer, Shelton, CT).
Potency is the fitted concentration of half-maximal effect.

Chain of Estrogen receptor (Homo sapiens) (P03372 whole entry, looked up): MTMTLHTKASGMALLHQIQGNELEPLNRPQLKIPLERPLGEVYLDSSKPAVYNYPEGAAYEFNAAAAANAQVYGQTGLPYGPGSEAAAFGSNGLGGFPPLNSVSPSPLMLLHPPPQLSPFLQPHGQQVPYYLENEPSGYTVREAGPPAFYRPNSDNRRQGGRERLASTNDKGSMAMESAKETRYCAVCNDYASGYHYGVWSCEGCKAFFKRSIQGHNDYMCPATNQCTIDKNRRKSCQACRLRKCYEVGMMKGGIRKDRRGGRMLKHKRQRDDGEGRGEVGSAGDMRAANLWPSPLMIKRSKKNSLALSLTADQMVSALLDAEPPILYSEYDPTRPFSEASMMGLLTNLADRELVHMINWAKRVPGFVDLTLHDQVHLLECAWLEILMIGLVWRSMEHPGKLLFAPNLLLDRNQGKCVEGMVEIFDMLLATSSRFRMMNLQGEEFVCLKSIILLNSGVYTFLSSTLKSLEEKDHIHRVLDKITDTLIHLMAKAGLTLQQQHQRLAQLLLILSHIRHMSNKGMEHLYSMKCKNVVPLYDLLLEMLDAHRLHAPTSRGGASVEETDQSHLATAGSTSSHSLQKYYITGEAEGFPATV

SMILES | activity, negative = inhibition | Potency
CCCCCCCC/C=C\CCCCCCCC(=O)O | -21.6% (inactive) | 
ClC/C=C/CCl |  | inactive
CCc1cccc2c3c([nH]c12)C(CC)(CC(=O)O)OCC3 (stereo not given) |  | inactive
CCC(Cc1c(I)cc(I)c(N)c1I)C(=O)O (stereo not given) |  | inactive and 47.5 µM [inconclusive] (active)
CC1(C)C(C=C(Cl)Cl)C1C(=O)OCc1cccc(Oc2ccccc2)c1 (stereo not given) |  | inactive
c1ccc2c(c1)ccc1cc3c(ccc4ccccc43)cc12 | -6.54% (inactive) | 
COc1ccc2nc(N)sc2c1 |  | inactive
CNC[C@H](O)c1ccc(O)c(O)c1 |  | inactive
CCOC(=O)C(C)Oc1ccc(Oc2cnc3cc(Cl)ccc3n2)cc1 (stereo not given) |  | inactive
CN(C)C |  | inactive
C=C[Si](OCCOC)(OCCOC)OCCOC |  | inactive
C1COCCN1 |  | inactive
CCCCCC1C(=O)CCC1CC(=O)OC (stereo not given) |  | inactive
NCCN |  | inactive
[O-]/[N+](=N\O)c1ccccc1 |  | inactive
CC1(C)O[C@@H]2C[C@H]3[C@@H]4C[C@H](F)C5=CC(=O)C=C[C@]5(C)[C@@]4(F)[C@@H](O)C[C@]3(C)[C@]2(C(=O)CO)O1 | 13.7% (inactive) | 
Cc1ccc([N+](=O)[O-])c(C)c1 |  | inactive
O=S1(=O)CCCO1 |  | inactive
O=C(O)CCCC(=O)O |  | inactive
Cc1ccc(C(C)(C)C)c(O)c1 |  | inactive

SMILES | activity, negative = inhibition | Potency
OC[C@H]1O[C@@H]2O[C@H]3[C@H](O)[C@@H](O)[C@@H](O[C@H]4[C@H](O)[C@@H](O)[C@@H](O[C@H]5[C@H](O)[C@@H](O)[C@@H](O[C@H]6[C@H](O)[C@@H](O)[C@@H](O[C@H]7[C@H](O)[C@@H](O)[C@@H](O[C@H]1[C@H](O)[C@H]2O)O[C@@H]7CO)O[C@@H]6CO)O[C@@H]5CO)O[C@@H]4CO)O[C@@H]3CO |  | inactive
OC[C@@H](O)[C@@H](O[C@@H]1O[C@H](CO)[C@H](O)[C@H](O)[C@H]1O)[C@H](O)[C@@H](O)CO |  | inactive
O=[Se](O)O |  | 43.7 µM [inconclusive] (active) and inactive
C=C1C[C@H]2[C@@H]3C=C(C)C4=CC(=O)CC[C@]4(C)[C@H]3CC[C@]2(C)[C@@]1(OC(C)=O)C(C)=O | -8.85% (inactive) | 
c1ccc2ncccc2c1 |  | inactive
Brc1nc2ccccc2s1 |  | inactive
CCCCCC=O |  | inactive
COC(=O)c1ccc(C)cc1 |  | inactive
CCO[Si](CCCNC(N)=O)(OCC)OCC |  | inactive
C=CCNCC=C |  | inactive
Nc1ccc(O)c(N)c1 |  | inactive
C/C=C/C(=O)N(CC)c1ccccc1C |  | inactive
Cc1ccc(/C(=C\CN2CCCC2)c2ccccn2)cc1 |  | inactive
CCCN1C=CN(C)C1 |  | inactive
CCCCCCC(C)O (stereo not given) |  | inactive
[Na+] |  | inactive
OCCNCCO | 16.2% (inactive) | 
CC1=CC(C)(C)Nc2ccccc21 |  | inactive
CC(=O)[C@@]1(O)CC[C@H]2[C@@H]3C[C@H](C)C4=CC(=O)C=C[C@]4(C)[C@@]3(F)[C@@H](O)C[C@@]21C | 8.3% (inactive) | 
C=CN1CCCC1=O |  | inactive
